Hits are enriched below; roughly 12% of the tested compounds scored in any of these assays.
NS1 function inh: influenza NS1 inhibition | Potency, µM (series often up to 46.1 µM) | AID 2326 | actives 0.4% (n = 270,000); note: actives are rising curves; nearly all actives have a fitted effect of over 50% in size
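Compounds were scored for reversing the slow growth caused by influenza A NS1 in S. cerevisiae, measured by optical density at 600 nm. Assay medium contained 2% galactose at pH 6.0; NS1-free yeast of the same strain were the positive control.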
Cycloheximide cs: counter-screen for Shiga toxin inhibitors: cycloheximide protein synthesis inhibition; cell reporter, cycloheximide protein synthesis inhibition counterscreen; actives 12% (n = 300,000); max response, %; in the data active = max response mostly above about 13%, no sharp cut-off; inactive = mostly below about 14%; note: read at 38.3 µM for the half of the compounds with a filed dose
Shiga toxin inh: inhibitors of Shiga toxin in Vero cells | Vero cells, Shiga toxin protein synthesis inhibition reporter | inhibition, % at 38.7 µM | actives 9.2% (n = 290,000); in the data active = inhibition mostly above about 28%, no sharp cut-off; inactive = mostly below about 43%
SARS PLP yeast: blocks SARS-CoV papain-like protease in a yeast assay. actives 0.19% (n = 330,000). AID 485353. Potency, µM (top dose mostly 32.9 µM), usual class: activators. S. cerevisiae expressing SARS-CoV PLpro, growth rescue; note: nearly all actives have a fitted effect of over 55% in size
A number is an active result; – = inactive; ? = inconclusive; · = no result given; + = active, no number. Unless noted, calls come from the whole dose curve.

SMILES | NS1 function inh | Cycloheximide cs | Shiga toxin inh | SARS PLP yeast
O=c1c2oc3ccccc3c2ncn1Cc1ccccc1F | – | 29.5 | – | –
O=C(CCc1nc2ccccc2[nH]c1=O)N/N=C/c1ccccc1 | – | – | – | –
O=C(CCNC(=O)c1ccc([N+](=O)[O-])cc1)NC1CCCCCC1 | · | · | · | –
Cc1cc(/C=c2\sc3nc4ccccc4n3c2=O)c(C)n1-c1ccc(C(=O)O)cc1 | – | – | – | –
COc1ccccc1N(C)S(=O)(=O)c1ccc(C(=O)NC2CCCCC2)cc1 | · | · | · | –
O=C(O)CCCNC(=O)Nc1ccccc1 | – | – | – | –
Cc1ccc(CNC(=O)C2CC(c3ccccc3[N+](=O)[O-])=NO2)cc1 (stereo not drawn) | – | 13.2 | – | –
C/C(=N\n1nnnc1Nc1ccccc1)c1ccc(N)cc1 | – | 26 | – | –
COc1ccccc1-c1ccc(SCC(=O)NCCc2ccccc2)nn1 | · | – | – | –
CC1(C)CC(=O)c2sc(NC(=O)CN3C(=O)CCC3=O)nc2C1 | – | 50 | 74 | –
CCCC(=O)Nc1ccc(NC(=S)NC(=O)c2ccccc2[N+](=O)[O-])cc1 | – | – | – | –
COc1cc(/C=N/NC(=O)c2ccc(COc3cc(C)ccc3C(C)C)cc2)cc(OC)c1O | – | 34 | 20 | –
COC(=O)c1c(NC(=O)C(=O)NCCCN2CCOCC2)sc2c1CCCC2 | – | – | – | –
COc1ccc(NC(=O)COC(=O)CNS(=O)(=O)c2ccccc2)cc1OC | · | – | – | –
CN1CCN(C(=O)C2CCN(c3ncc(C(F)(F)F)cc3Cl)CC2)CC1 | – | – | – | –
CCC1CC=CC2C1C(=O)N(Cc1ccccc1)C2c1ccoc1 (stereo not drawn) | · | – | – | ·
N#Cc1nc(-c2ccccc2F)oc1NCCc1ccccn1 | – | – | – | –
COc1ccccc1C(=O)N/C(=C\c1ccc2c(c1)OCO2)C(=O)NCCc1nc2ccccc2[nH]1 | – | – | – | –
COc1ccc(CCN2CC(C(=O)NCCc3ccccc3)CC2=O)cc1OC (stereo not drawn) | · | 36.4 | 171.9 | –
OC(CNc1ncnc2sccc12)c1ccccc1 (stereo not drawn) | – | 25 | 84 | –
Cc1ccc2nc(/C(C#N)=C\c3ccc(N4CCCCC4)c([N+](=O)[O-])c3)[nH]c2c1 | ? | – | – | ·
Cc1ccccc1CSc1nnc(-c2ccncc2)n1C | – | – | – | –
Oc1cccc(/C=N/Nc2ncnc3c2ncn3Cc2ccccc2)c1 | – | 18.1 | 53.0 | –
COc1cc(C(=O)NCC(=O)NCC(c2ccco2)N2CCCCC2)cc(OC)c1OC (stereo not drawn) | · | · | · | –
COc1cccc(CNc2ncc(Br)cc2Br)c1O | – | 65.6 | 61.4 | –
SMILES | NS1 function inh | Cycloheximide cs | Shiga toxin inh | SARS PLP yeast
CCN(CC)CCNc1ncnc2c1[nH]c1ccc(OC)cc12 | – | – | – | –
C[C@H](CO)N1C[C@H](C)[C@@H](CN(C)S(C)(=O)=O)Oc2c(NC(=O)C3CC3)cccc2C1=O | · | · | · | –
Cn1ccc(C(=O)N/N=C/c2c[nH]c3ccccc23)n1 | – | 44.7 | 58.8 | –
CC(C)Nc1cc(C(C)(C)C)nc2c(-c3ccccc3)cnn12 | – | 55 | 151 | –
CS(=O)(=O)N(CC(=O)NC1CC2CCC1C2)c1ccc(Oc2ccccc2)cc1 (stereo not drawn) | – | 15.1 | – | –
O=C(NC(C(=O)c1ccccc1)n1c(=O)cc[nH]c1=S)c1ccccc1 (stereo not drawn) | – | 16 | + | –
Cc1nc2nc(-c3ccc(F)cc3)cn2nc1C | – | 32.2 | – | –
Clc1cccc(Cl)c1Cn1cnc(=NCc2ccco2)c2[nH]cnc21 | – | 22 | – | –
Cc1cccc(C)c1NC(=O)CSc1nnc(C2CCCCC2)o1 | – | – | – | –
CCCOc1ccc(-c2nnc(-c3cccs3)o2)cc1 | – | 51 | 107 | –
O=C(O)c1sc2cc(Cl)ccc2c1Cl | – | – | – | –
O=C(O)[C@H](Cc1ccccc1)N1C(=O)c2ccccc2C1=O | – | · | · | ·
O=C(Nc1cccc(-c2cn3ccsc3n2)c1)c1ccccc1 | – | – | – | –
O=C(NCc1ccccc1)c1ccccc1NC(=O)C1CCCCC1 | – | – | – | –
O=C(CSc1ncnc2c1oc1ccccc12)Nc1ccccc1F | – | – | – | –
COc1ccc(-c2nn(-c3ccccc3)cc2C(=O)OCC(=O)c2ccc(C)c([N+](=O)[O-])c2)cc1 | – | – | – | –
COc1cccc(C(=O)O/N=C(\C)c2cnccn2)c1 | – | 19 | – | –
O=C(Nc1ccc(Br)cn1)c1ccc(Cl)s1 | – | 54.0 | 84.0 | –
Nc1ccc2c(c1)OC1(CCCC1)O2 | – | 48 | 99 | –
CCc1ccc(NC(=O)[C@H](NC(=O)[C@@H]2Cc3ccccc3CN2)c2ccccc2)cc1 | – | 28 | – | –
COc1ccc(/C(N)=N/OC(=O)CSc2ccc(C)cc2)cc1OC | – | – | – | –
O=C(CNc1ccc(F)cc1)N/N=C1\CCc2ccccc21 | – | – | – | –
O=C(NCc1ccncc1)C1CCCN(S(=O)(=O)c2cc(Cl)ccc2Cl)C1 (stereo not drawn) | · | · | · | –
Cc1cc(C)n(C(=O)c2sc3cc(F)ccc3c2Cl)n1 | – | – | – | –
O=C(c1ccc2c(=O)n(-c3ccccc3)c(=O)[nH]c2c1)N1CCCCC1 | – | – | – | –
SMILES | NS1 function inh | Cycloheximide cs | Shiga toxin inh | SARS PLP yeast
CN(CC(=O)Nc1cccc(F)c1)C(=O)c1ccc2c(c1)S(=O)(=O)N=C1CCCCCN12 | · | · | · | –
O=C(CSc1nnc(-c2ccc(F)cc2)c2ccccc12)Nc1ccccc1 | – | 21.8 | – | ·
C/C(=N\Nc1ncc(Cl)cc1Cl)c1ccc(C#N)cc1 | · | – | – | –
Cc1c(C(=O)OC2CCCC2C)[nH]c2c1C(=O)CCC2 (stereo not drawn) | – | 48.2 | 63.9 | –
Cc1ccc(CN(C(=O)c2cc3ccccc3oc2=O)C2CCS(=O)(=O)C2)cc1 (stereo not drawn) | – | 39 | 73 | –
COC(=O)c1ccc(SCc2cnc(Cl)s2)cc1 | – | 30 | 130 | –
Fc1ccc2nc(Nc3nc4c(F)cccc4s3)sc2c1 | – | 45.5 | 42.0 | ·
Cc1ccc(NC(=S)NCc2cccs2)cc1 | – | 31.3 | – | ?
CC(C)Oc1cccc(C(=O)NC(=S)Nc2ccc(N3CCN(C)CC3)cc2)c1 | – | 26 | – | –
NS(=O)(=O)c1cc(C(=O)Nc2ccc3c(c2)OCCCO3)ccc1Cl | – | 19 | 58 | –
CCOC(=O)c1c(C)n(CC)c2c1cc(O)c1ccccc12 | – | – | – | –
Cc1ccc(/C=C/C(=O)Nc2ccc(N(C)C)cc2)o1 | – | 38 | 85 | –
COc1cccc(C2=NC(C)(C)NC(c3ccccc3O)C2)c1 (stereo not drawn) | – | 33.9 | 56.0 | –
CCc1ccc(N2CC(C(=O)Nc3ccc4c(c3)OCCO4)CC2=O)cc1 (stereo not drawn) | – | 30.6 | 81.9 | –
CC(=O)Nc1ccc(NC(=O)c2ccc3c(c2)CCN3S(C)(=O)=O)cc1 | – | – | – | –
